Screening results deposited in PubChem by several laboratories.
Arbovirus inh = antivirals against arbovirus infection, primary screen, cell-based, full library, 10K replicate subset | arbovirus infection cell-based antiviral screen | inhibition, % at 10 µM | 200,000 tested, 0.37% active | AID 1251, 2008; in the data active means inhibition above about 30%
CHOP inh = inhibitors of CHOP promoter induction, primary screen, cell-based, unfolded protein response, luciferase reporter | CHO-K1 CHOP-promoter luciferase, tunicamycin-induced, 15-18 h | inhibition, % at 10 µM | 220,000 tested, 3.8% active;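 active means compounds that reduced the stress-induced luciferase reporter signal by more than about 70% of percent inhibition, limit read from the data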
Lmaj promast = Leishmania major promastigote growth inhibition, primary screen; Leishmania major promastigotes, resazurin fluorescence viability; inhibition, % at 10 µM; 200,000 tested, 9% active; AID 1063, 2008; in the data active means inhibition above about 50%;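 further: promastigotes grown with compound for 44 hours at 28 °C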
WT yeast gro inh = growth inhibition of WT strain, primary screen, mitochondrial fusion inhibitor project, WT and mutant strains, chemical genetic. mitochondrial fusion phenotypic screen. 190,000 tested, 2.1% active. inhibition, % at 10 µM; in the data active means inhibition above about 58%; tested in S. cerevisiae
Each line names hits and unclear results; the compound was inactive in the other large screens. Compounds with a hit are over-represented: about 12% of the library has one in this group of screens.

COC(=O)c1sccc1NC(=O)C1CC2CCC1C2 (stereo not given)	CHOP inh 93.5
Cc1cccc(C(=O)NC(NCc2ccco2)C(Cl)(Cl)Cl)c1 (stereo not given)	none
Cc1ccc(NC(=O)CN(C)C(=O)COc2ccc(C(=O)c3ccc(F)cc3)cc2)cc1	none
O=C(c1ccccc1)C1Oc2ccccc2C2CC(c3cccs3)=NN12 (stereo not given)	Lmaj promast 64.7
Cc1[nH]c2ccccc2c1NC(=O)CN1CCN(c2cccc(C(F)(F)F)c2)CC1	none
COc1ccc(CCC(C)NCC2CCCCC2)cc1 (stereo not given)	Lmaj promast 87
Cc1ccc(NC(=S)N(CCN(C)C)C(C)c2ccco2)cc1C (stereo not given)	none
Cc1cc(OCCn2ccnc2)cc(C(C)C)c1	Lmaj promast 91.5
Cc1nn(Cc2ccccc2)c(C)c1NC(=O)c1ccc([N+](=O)[O-])cc1[N+](=O)[O-]	Lmaj promast 63
Cc1ccn2c(NC3CCCC3)c(-c3ccncc3)nc2c1	Lmaj promast 89
CCN(CC)C(=O)C1=C(C)Nc2ncnn2C1c1cccnc1 (stereo not given)	none
CCOC(=O)Cn1nc(C)c(NC(=O)c2ccc([N+](=O)[O-])c(C)c2)c1C	none
CCCCn1c(NC(=O)CC)c(C#N)c2nc3ccccc3nc21	CHOP inh 93.8
OC(CCCN1CCC(O)(c2ccc(Cl)cc2)CC1)c1ccc(F)cc1 (stereo not given)	Lmaj promast 95.7
Cc1ccc(OCCCn2ccnc2)c([N+](=O)[O-])c1	Lmaj promast 72
COC(=O)CCCCCN1C(=O)/C(=C\c2ccncc2)SC1=S	none (no result: Arbovirus inh, Lmaj promast, WT yeast gro inh)
CC1c2ccccc2SC(CCCN(C)C)c2ccccc21 (stereo not given)	Lmaj promast 100
CN(C)S(=O)(=O)c1ccc(Oc2ccccc2)cc1	Lmaj promast 98
N#CC1=C(N)Nc2ncnn2C1c1ccc(F)cc1 (stereo not given)	none
O=C(NC(=S)NCc1ccccc1)c1ccccc1[N+](=O)[O-]	none
COc1ccc(CC(=O)Nc2cc(C)ccc2O)cc1OC	none (no result: Arbovirus inh, Lmaj promast, WT yeast gro inh)
N/C(=N/OC(=O)c1cccc([N+](=O)[O-])c1)c1cccc([N+](=O)[O-])c1	none
CC(C)c1cc(C(F)(F)F)n2nc(C(=O)Nc3ccc(-n4cnnn4)cc3)cc2n1	none (no result: Arbovirus inh, Lmaj promast, WT yeast gro inh)
Cc1ccccc1OCCCCc1c(C)n[nH]c1C	CHOP inh 85, WT yeast gro inh 76
CN(C)S(=O)(=O)c1cccc(C(=O)NCC2CCCO2)c1 (stereo not given)	WT yeast gro inh 97
CC(C)(C)NS(=O)(=O)c1ccc(CCC(=O)NCc2cccnc2)cc1	none
NNC(=O)c1cc2cc3ccccc3nc2s1	none
Cc1cc(C(=O)CSc2nnc(-c3ccccc3)n2Cc2ccc3c(c2)OCO3)c(C)n1C	none
Cc1cc(C(=O)O)ccc1-c1ccc(/C=C2\NC(=O)N(Cc3ccc(F)cc3)C2=O)o1	none (no result: Arbovirus inh, Lmaj promast, WT yeast gro inh)
CC1=CN2C(=N)/C(=C/c3ccco3)C(=O)N=C2S1	none
Cc1cccc(NC2=C(NC(=O)c3ccccc3)C(=O)c3ccccc3C2=O)c1	Lmaj promast 51.9
COc1cccc(OCCCn2cc(/C=C3/C(=N)N4C=C(C)SC4=NC3=O)c3ccccc32)c1	Lmaj promast 94.8
c1cc2c(cc1Nc1nc(-c3ccc4c(c3)OCO4)cs1)OCCO2	none
CCCCCCCC(O)CC(CC1CCCCC1)C(=O)NN (stereo not given)	none
CCCOc1ccc(CSCCNC(=S)Nc2ccccc2)cc1	WT yeast gro inh 67
N#Cc1cc([N+](=O)[O-])ccc1NCCN1CCOCC1	none
Cc1cccc(N2CCN(C(=O)CCN3C(=S)NC(C)(C)CC3C)CC2)c1C (stereo not given)	Lmaj promast 65
c1ccc2c(c1)OCC(CNc1ncnc3sccc13)O2 (stereo not given)	CHOP inh 79
CCOC(=O)c1c(NC(=O)CSc2ccccc2C(=O)O)sc(C)c1C	Arbovirus inh 32.8
CC(=O)Nc1ccc(OCC(=O)NCc2ccccc2)cc1	none
Cc1cc(OCCCn2ccnc2)cc(C(C)C)c1	Lmaj promast 78.3
Cc1cc(C(=O)Nc2ccccc2)oc1C	Lmaj promast 56
COc1cccc(C2c3c(C)nn(-c4ccc([N+](=O)[O-])cc4)c3N=C3C(=O)Nc4ccccc4N32)c1 (stereo not given)	Lmaj promast 65
O=C(COC(=O)Cc1ccsc1)Nc1ccc(Cl)c(S(=O)(=O)N2CCOCC2)c1	none
CC(C)NCC(O)COC1C2CC3CC(C2)CC1C3 (stereo not given)	none
Cc1ccc(-c2nc(C#N)c(NCC3CCCO3)o2)cc1 (stereo not given)	none
